The values that follow come from PubChem BioAssay (NCATS).

Assay in all cases: qHTS profiling for inhibitors of Plasmodium falciparum proliferation (AID 504749); note: nearly all actives have a fitted effect of over 60% in size
Conditions in all cases: P. falciparum in erythrocytes, SYBR Green DNA, 72 h; series mostly up to 28.7 µM
Background: In qHTS, concentration-response curves come from the screen itself.

The test system of assay [1] is ATS95. The essentials:
(§1)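 In a 72 h erythrocytic culture (37 C, humidified, 5% CO2) at 2.5% hematocrit and 0.3% starting parasitemia, compounds were tested; SYBR Green I in detergent lysis buffer stained parasite DNA overnight.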

The test system of assay [2] is C2A. The essentials:
as §1

In assay [3] the test system is CP185. The essentials: as §1
Assay [4] concerns CP191. The essentials: as §1
For assay [5], the system named is CP194. The essentials: as §1
Assay [6] deals with CP201. The essentials: as §1
For assay [7], the system named is CP203. The essentials:
as §1

For assay [8], the system named is CP211. The essentials:
as §1

The test system of assay [9] is CP215. The essentials:
as §1

For assay [10], the system named is CP217. The essentials:
as §1

In assay [11] the test system is CP237. The essentials:
as §1

Assay [12] has as its system CP238. The essentials:
as §1

Assay [13] relates to CP247. The essentials: as §1
In assay [14] the test system is CP250. The essentials: as §1
Assay [15] concerns CP252. The essentials: as §1
In assay [16] the test system is CP256. The essentials: as §1
Assay [17] relates to CP260. The essentials:
as §1

Assay [18] deals with CP262. The essentials: as §1
The subject of assay [19] is CP265. The essentials:
as §1

For assay [20], the system named is CP192. The essentials:
as §1

Results filed as inconclusive are left out. The source made the active and inactive calls. Calls come from the whole dose curve; as a rule, active = well fitted inhibition curve with a large enough effect; inconclusive = small, poorly fitted or top-dose-only effect; inactive = flat fitted curve, though single readings scatter.
Potency is the fitted concentration of half-maximal effect.

With `O=C(O)CCNC(=O)c1ccccc1`, the Potency entry in [1], in assay [2], in assay [3], in assay [4], in assay [5] and in [6] was “inactive” throughout. In addition, the Potency result in [7], in assay [8], in assay [9], in [10], in [11] and in assay [12] was “inactive” in each case. The Potency entry in assay [13], in assay [14], in assay [15], in assay [16], in assay [17] and in [18] was “inactive” throughout. Also, in assay [19], the Potency result was “inactive”.
For `NC(N)=NN=C(/C=C/c1ccc([N+](=O)[O-])o1)/C=C/c1ccc([N+](=O)[O-])o1`, the Potency in assay [1] is 10 µM (active); in assay [2] it was 12.6 µM (active); in [4] it was 10 µM (active); in [11], 3.55 µM (active); in assay [13], 7.08 µM (active); in [14], 11.2 µM (active). The Potency in assay [17] was 3.55 µM (active). The Potency entry in assay [18] was “inactive”.
`NS(=O)(=O)c1cc(C(=O)O)cc(N2CCCC2)c1Oc1ccccc1`: the Potency result in assay [1], in [2], in assay [3], in assay [4], in assay [20] and in assay [5] was “inactive” throughout. Further, the Potency entry in assay [6], in assay [8], in assay [9], in assay [10], in [11] and in [12] was “inactive” throughout. For the same compound, the Potency entry in assay [13], in [14], in [15], in assay [16], in assay [17] and in [18] was “inactive” throughout. Also, the Potency entry in assay [19] was “inactive”.
In the case of `CCCN(CCc1cccs1)[C@H]1CCc2c(O)cccc2C1`, the Potency is 7.94 µM (active) in assay [1]; 11.2 µM (active) in assay [2]; 11.2 µM (active) in assay [3]; 10 µM (active) in assay [4]; 13.5 µM (active) in [5]; 6.75 µM (active) in [7]. The Potency was 10.7 µM (active) in [8]; 15.1 µM (active) in assay [9]; 11.2 µM (active) in assay [10]; 3.16 µM (active) in assay [11]; 10 µM (active) in assay [12]; 8.91 µM (active) in [13]. Also, the Potency was 11.2 µM (active) in [15], 12.6 µM (active) in [17] and 11.2 µM (active) in assay [19].
For the compound `Cc1cc(CC(=O)O)c(C)n1-c1ccc(Cl)cc1`, the Potency entry in [1], in assay [2], in assay [3], in assay [20], in assay [5] and in assay [6] was “inactive” throughout. Besides, the Potency entry in assay [7], in assay [8], in assay [9], in [12], in assay [13] and in assay [14] was “inactive” throughout. Moreover, the Potency entry in assay [16], in [17], in assay [18] and in [19] was “inactive” in each case.
As for `COc1ccc(CN(CCN(C)C)c2ncccn2)cc1`, the Potency result in assay [1], in assay [2], in [3], in [4], in assay [20] and in assay [5] was “inactive” throughout. Besides, the Potency result in assay [6], in assay [8], in [9], in [10], in assay [12] and in [13] was “inactive” throughout. The Potency entry in assay [14], in assay [15], in assay [16], in assay [17], in assay [18] and in assay [19] was “inactive” in each case. In assay [11], the Potency was 7.08 µM (active).
For `Cc1cc(NS(=O)(=O)c2ccc(N)cc2)nc(C)n1`, the Potency entry in assay [1], in [2], in assay [3], in assay [4], in assay [20] and in assay [5] was “inactive” throughout. The Potency entry in assay [6], in assay [7], in [9], in assay [10], in assay [11] and in assay [12] was “inactive” throughout. In addition, the Potency result in [13], in assay [14], in assay [15], in [16], in assay [17] and in assay [18] was “inactive” in each case. Further, the Potency result in [19] is “inactive”.
Take `CCOC(=O)Nc1ccc2c(c1)N(C(=O)CCN1CCOCC1)c1ccccc1S2`: the Potency entry in assay [1], in assay [2], in assay [3], in assay [20], in [5] and in [6] was “inactive” in each case. For the same compound, the Potency entry in assay [7], in [8], in assay [9], in assay [10], in assay [11] and in [12] was “inactive” in each case. For the same compound, the Potency result in assay [13], in assay [14], in assay [15], in assay [16], in assay [17] and in assay [18] was “inactive” throughout. The Potency entry in [19] is “inactive”.
On to `C[N+]1(C)CCC(=C(c2ccccc2)c2ccccc2)CC1`, for which the Potency result in [1], in [2], in assay [3], in assay [5], in assay [6] and in [7] was “inactive” in each case. Also, the Potency result in [8], in [9], in [10], in assay [11], in assay [12] and in assay [13] was “inactive” throughout. Also, the Potency result in [14], in assay [15] and in assay [19] was “inactive” throughout.
For `CC(=O)NO`, the Potency result in [1], in assay [2], in assay [3], in [4], in assay [20] and in assay [5] was “inactive” throughout. The Potency entry in [7], in assay [8], in assay [9], in assay [10], in assay [11] and in [12] was “inactive” in each case. Also, the Potency result in [13], in [14], in assay [15], in assay [16], in assay [17] and in assay [18] was “inactive” throughout. In addition, the Potency result in assay [19] is “inactive”.
Take `CC[C@H](c1ccc(O)cc1)[C@@H](CC)c1ccc(O)cc1`: the Potency entry in [1], in [2], in [3], in assay [4], in assay [20] and in [5] was “inactive” throughout. Also, the Potency result in [6], in [7], in [9], in [10], in assay [11] and in assay [12] was “inactive” in each case. Also, the Potency entry in assay [13], in assay [14], in assay [15], in assay [16], in assay [17] and in assay [18] was “inactive” throughout. For the same compound, in assay [19], the Potency result is “inactive”.
With `O=C(NC1CCN(CCc2c[nH]c3ccccc23)CC1)c1ccccc1`, the Potency entry in assay [1], in assay [2], in assay [3], in assay [20], in assay [5] and in assay [6] was “inactive” throughout. Moreover, the Potency result in assay [8], in assay [9], in assay [10], in assay [11], in assay [12] and in [13] was “inactive” each time. Further, the Potency entry in assay [14], in [15], in [16], in assay [17], in [18] and in assay [19] was “inactive” throughout. In addition, the Potency in assay [4] is 8.91 µM (active).
Consider `COc1cc([C@H]2Oc3cc([C@H]4Oc5cc(O)cc(O)c5C(=O)[C@@H]4O)ccc3O[C@@H]2CO)ccc1O`, for which the Potency result in [1], in assay [2], in [3], in assay [4], in assay [20] and in [6] was “inactive” throughout. In addition, the Potency entry in assay [7], in assay [8], in assay [9], in [10], in assay [11] and in [12] was “inactive” throughout. For the same compound, the Potency result in assay [14], in [15], in assay [16], in [17], in assay [18] and in assay [19] was “inactive” throughout.
